We go through 18 compounds from PubChem BioAssay (NCATS).

Inconclusive results are not listed. Unmarked numbers belong to inactive results. Calls of active or inactive are those of the source. Calls follow the shape of the dose curve; as a rule, active = well fitted curve in the direction sought with a large enough effect; inconclusive = small, poorly fitted or top-dose-only effect, or another doubt; inactive = no such curve, though single readings can be large; an effect the other way counts as inactive or inconclusive.

The nature of experiment [1]: qHTS of pediatric cancer cell lines to identify multiple opportunities for drug repurposing: Primary screen for NB1643 cells (AID 1347099). Also: nearly all actives have a fitted effect of over 50% in size. Also: potency is read from the fitted curve at half-maximal effect.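 As to activity change, negative = cytotoxic: plate controls were DMSO neutral control for no effect and bortezomib positive control for full effect.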 In a few lines: (§1)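 Readout: CellTiter-Glo luminescence, 48 h treatment. Controls DMSO (neutral) and bortezomib 2.3 µM final (positive). Potency and efficacy taken from primary-screen concentration-response curves.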
Experiment [2] is described as follows: qHTS of pediatric cancer cell lines to identify multiple opportunities for drug repurposing: Primary screen for LAN-5 cells (AID 1347100). Also: potency is read from the fitted curve at half-maximal effect.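 As to activity change, negative = cytotoxic: plate controls were DMSO neutral control for no effect and bortezomib positive control for full effect.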 An outline of the steps:
(§2)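 Cells (500-1,000/well) rested 5 h, then received compounds for 48 h; metabolically active cells were measured by CellTiter-Glo luminescence. Final concentrations spanned up to 46 µM (MIPE, 11-point) or 0.59 nM-46 µM (NPC, 8-point) in primary screens, 11-point in follow-ups.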

The nature of experiment [3]: qHTS of pediatric cancer cell lines to identify multiple opportunities for drug repurposing: Primary screen for BT-12 cells (AID 1347101). Also: nearly all actives have a fitted effect of over 25% in size. Also: potency is read from the fitted curve at half-maximal effect.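 As to activity change, negative = cytotoxic: plate controls were DMSO for no effect and bortezomib positive control for full effect.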 An outline of the steps: as §2
Experiment [4] is described as follows: qHTS of pediatric cancer cell lines to identify multiple opportunities for drug repurposing: Primary screen for Rh18 cells (AID 1347102). Also: nearly all actives have a fitted effect of over 65% in size. Also: potency is read from the fitted curve at half-maximal effect. As to activity change, negative = cytotoxic: % is scaled to controls: 0 for no effect and ±100 for the full control effect. An outline of the steps: as §2
Experiment [5] is described as follows: qHTS of pediatric cancer cell lines to identify multiple opportunities for drug repurposing: Primary screen for RD cells (AID 1347104). Also: nearly all actives have a fitted effect of over 55% in size. Also: potency is read from the fitted curve at half-maximal effect.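 As to activity change, negative = cytotoxic: plate controls were DMSO for no effect and bortezomib for full effect.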 An outline of the steps:
as §1

The nature of experiment [6]: qHTS of pediatric cancer cell lines to identify multiple opportunities for drug repurposing: Primary screen for control Hh wild type fibroblast cells (AID 1347106).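 Also: series mostly up to about 46 µM; % is scaled to controls: 0 for no effect and ±100 for the full control effect; a drop in luminescence marks cytotoxicity and a rise apparent proliferation; nearly all actives have a fitted effect of over 55% in size.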 In a few lines:
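Viability after 48 h compound treatment at 37C, 500-1,000 cells/well, read as ATP luminescence with CellTiter-Glo. Primary screens used 11-point (MIPE, 0.78 nM-46 µM) or 8-point (NPC, 0.59 nM-46 µM) final concentrations; follow-up screens used 11-point dilutions.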

Experiment [7] is described as follows: qHTS of pediatric cancer cell lines to identify multiple opportunities for drug repurposing: Primary screen for OHS-50 cells (AID 1347103). Also: nearly all actives have a fitted effect of over 40% in size. Also: potency is read from the fitted curve at half-maximal effect.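 As to activity change, negative = cytotoxic: plate controls were DMSO neutral control for no effect and bortezomib positive control for full effect.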 An outline of the steps: as §2
Experiment [8] in a line: qHTS of pediatric cancer cell lines to identify multiple opportunities for drug repurposing: Primary screen for MG 63 (6-TG R) cells (AID 1347105). Also: nearly all actives have a fitted effect of over 50% in size. Also: potency is read from the fitted curve at half-maximal effect. As to activity change, negative = cytotoxic: % is scaled to controls: 0 for no effect and ±100 for the full control effect. An outline of the steps: as §1
A short description of experiment [9]: qHTS of pediatric cancer cell lines to identify multiple opportunities for drug repurposing: Primary screen for Rh30 cells (AID 1347107). Also: nearly all actives have a fitted effect of over 75% in size. Also: potency is read from the fitted curve at half-maximal effect. As to activity change, negative = cytotoxic: series mostly up to about 46 µM; % is scaled to controls: 0 for no effect and ±100 for the full control effect. An outline of the steps:
as §2

The nature of experiment [10]: qHTS of pediatric cancer cell lines to identify multiple opportunities for drug repurposing: Primary screen for Rh41 cells (AID 1347108). Also: nearly all actives have a fitted effect of over 70% in size. Also: potency is read from the fitted curve at half-maximal effect.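 As to activity change, negative = cytotoxic: series mostly up to about 46 µM; luminescence drop marks cytotoxic hits.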 An outline of the steps: as §1

In the case of `CC(C)CN(C[C@@H](O)[C@H](Cc1ccccc1)NC(=O)O[C@H]1CO[C@H]2OCC[C@H]21)S(=O)(=O)c1ccc(N)cc1`, the Potency is 18.7 µM (active) in experiment [1], 18.7 µM (active) in experiment [2], 3.85 µM (active) in experiment [3] and 14.8 µM (active) in [5]. Besides, the Potency result in experiment [4] and in experiment [6] was “inactive” each time.

On to `Nc1ccc(-c2ccc3ncc4ccc(=O)n(-c5cccc(C(F)(F)F)c5)c4c3c2)cn1`, for which the Potency in experiment [1] is 0.418 µM (active); in experiment [2], 0.0296 µM (active); in [3] it was 3.43 µM (active); in experiment [4] it was 0.148 µM (active); in experiment [7], 0.0069 µM (active); in [5] it was 0.235 µM (active). In addition, the Potency was 0.0009 µM (active) in [8], 1.66 µM (active) in [9] and 0.0264 µM (active) in experiment [10].

As to `C=C[C@@H]1CN2CCC1C[C@@H]2C(O)c1ccnc2ccc(OC)cc12` (some centres undefined), the Potency entry in experiment [1], in [2], in experiment [3], in experiment [4], in [7] and in experiment [8] was “inactive” each time. Further, the Potency result in [6] and in experiment [9] was “inactive” in each case.

With `CN1CCN2c3ncccc3Cc3ccccc3C2C1` (centres undefined), the Potency entry in [1], in experiment [2], in experiment [3], in [4], in experiment [7] and in [5] was “inactive” each time. For the same compound, the Potency entry in experiment [8], in experiment [9] and in [10] was “inactive” throughout.

Take `OC[C@H]1O[C@@H](OCCc2ccc(O)cc2)[C@H](O)[C@@H](O)[C@H]1O`: the Potency result in experiment [1], in experiment [2], in experiment [3], in experiment [4], in experiment [7] and in experiment [8] was “inactive” throughout.

As for `COc1cc2nc(-c3cc(F)ccc3O)nc(N[C@@H]3CNC[C@@H]3C(C)(C)O)c2cc1OC`, the Potency in experiment [1] was 16.6 µM (active); in experiment [2], 13.2 µM (active); in [3] it was 27.3 µM (active); in [4], 18.7 µM (active); in [7] it was 10.9 µM (active); in [5] it was 33.2 µM (active). For the same compound, in experiment [10], the Potency is 23.5 µM (active). Moreover, in [6], the Potency entry is “inactive”.

Take `CCCCC(F)(F)[C@@]1(O)CC[C@H]2[C@H](CC(=O)[C@@H]2CCCCCCC(=O)O)O1`: the Potency result in [1], in experiment [2], in [3], in [4], in experiment [7] and in experiment [8] was “inactive” throughout. Besides, the Potency result in [6] and in [9] was “inactive” in each case.

Turning to `CN[C@@H]1[C@@H](O)[C@@H](O[C@@H]2[C@@H](O)[C@H](O[C@H]3O[C@H](CN)[C@@H](O)[C@H](O)[C@@H]3O)[C@@H](N)C[C@@H]2NC(=O)[C@@H](O)CN)OC[C@]1(C)O`, the Potency result in [1], in experiment [2], in experiment [3], in [4], in experiment [7] and in experiment [5] was “inactive” throughout. The Potency entry in experiment [8], in experiment [6], in [9] and in experiment [10] was “inactive” in each case.

As to `Cc1cn([C@@H]2C[C@@H](O)[C@H](CO)O2)c(=O)[nH]c1=O`, the Potency entry in [1], in experiment [2], in experiment [3], in experiment [4], in experiment [7] and in experiment [5] was “inactive” in each case. For the same compound, the Potency entry in experiment [8], in [6], in experiment [9] and in experiment [10] was “inactive” each time.

As for `C[C@@H](O)[C@H]1C(=O)N2C(C(=O)OCOC(=O)C(C)(C)C)=C(SC3CN(C4=NCCS4)C3)[C@H](C)[C@H]12`, the Potency entry in experiment [1], in experiment [2], in experiment [3], in experiment [4], in [7] and in [5] was “inactive” throughout. In addition, the Potency result in [8], in [6] and in [10] was “inactive” throughout.

`CC[C@H](CC#N)OC(=O)N[C@@H](C)c1cccc(NC(=O)Nc2ccc(-c3cnco3)c(OC)c2)c1`: the Potency in [1] was 0.743 µM (active); in [2], 0.662 µM (active); in experiment [3], 0.611 µM (active); in [7], 7.69 µM (active). For the same compound, the Potency entry in experiment [4] and in experiment [10] was “inactive” each time.

In the case of `COc1cc(C=CC(=O)O)ccc1O`, the Potency entry in experiment [1], in experiment [2], in experiment [3], in [4], in experiment [5] and in experiment [8] was “inactive” in each case. For the same compound, the Potency entry in experiment [6], in experiment [9] and in experiment [10] was “inactive” in each case.

With `COc1ccc(-c2cc(=O)c3c(O)cc(O[C@@H]4O[C@H](CO[C@@H]5O[C@@H](C)[C@H](O)[C@@H](O)[C@@H]5O)[C@@H](O)[C@H](O)[C@@H]4O)cc3o2)cc1O`, the Potency in [1] was 16.6 µM (active). In addition, the Potency result in [2], in [3], in experiment [4], in experiment [7], in experiment [8] and in experiment [6] was “inactive” throughout.

For the compound `OC[C@H]1O[C@@H](Oc2ccc(O)cc2)[C@H](O)[C@@H](O)[C@H]1O`, the Potency entry in experiment [1], in experiment [2], in [3], in experiment [4], in experiment [7] and in experiment [5] was “inactive” throughout. Besides, the Potency result in experiment [8], in [6] and in [10] was “inactive” throughout.

`O=C(NCCCCN1CCOCC1)c1cc2ccccc2o1`: the Potency result in experiment [1], in experiment [2], in [3], in experiment [4], in experiment [7] and in experiment [5] was “inactive” throughout. For the same compound, the Potency result in experiment [8] and in [10] was “inactive” in each case.

In the case of `CC(C)c1c(C(=O)Nc2ccccc2)c(-c2ccccc2)c(-c2ccc(F)cc2)n1CC[C@H](O)C[C@@H](O)CC(=O)O`, the Potency in experiment [1] was 20.9 µM (active); in [3], 5.44 µM (active); in [4], 20.9 µM (active); in experiment [7], 19.3 µM (active); in [8], 14.8 µM (active). Further, the Potency result in experiment [2] and in experiment [6] was “inactive” in each case.

Consider `O=C(c1ccc(C(=O)N2CCC(N3CCCC3)CC2)c(Nc2ccccc2)c1)N1CCC(N2CCCC2)CC1`, for which the Potency result in experiment [1], in [2], in experiment [3], in [4], in [5] and in experiment [8] was “inactive” each time. Also, the Potency entry in [6] is “inactive”.

On to `CO[C@H]1C=CO[C@@]2(C)Oc3c(C)c(O)c4c(O)c(c(C=NN5CCN(C)CC5)c(O)c4c3C2=O)NC(=O)C(C)=CC=C[C@H](C)[C@H](O)[C@@H](C)[C@@H](O)[C@@H](C)[C@H](OC(C)=O)[C@H]1C`, for which the activity change, negative = cytotoxic in [1] was 22.3% [at 9.22 µM]; in experiment [2], -8.14% [at 9.22 µM]; in experiment [3], 2.32% [at 11.5 µM]; in experiment [4], -3.68% [at 9.22 µM]; in [7], -1.83% [at 11.5 µM]; in [8] it was -12.4% [at 9.22 µM]. Also, the figures for the activity change, negative = cytotoxic in experiment [9] and in experiment [10] were -1.05% [at 9.22 µM] and -8.55% [at 9.22 µM], respectively.
